Screening data from PubChem.
A selection: hits, their analogues and other compounds. The true share with any hit is near 13%.
MARV entry inh = Marburg virus entry inhibition; Potency, µM (top dose mostly 37.8 µM), for the others: top-dose activity change, negative = inhibition, most hits filed as inhibitors; actives 1.8% (n = 300,000); Marburg virus pseudotyped entry inhibition, cell reporter; calls by dose curve; tested in HEK293 cells; note: potency is the fitted concentration of half-maximal effect; % is set by controls: 0 for no effect and ±100 for the full control effect
Cycloheximide cs = counter-screen hit for Shiga toxin inhibitors, cycloheximide | cell reporter, cycloheximide protein synthesis inhibition counterscreen | actives 12% (n = 300,000) | max response, %; in the data active = max response mostly above about 13%, no sharp cut-off; inactive = mostly below about 14%; note: read at 38.3 µM for the half of the compounds with a filed dose; 0% is about no effect
HCV inhibitor = HCV inhibition; Huh7.5.1 HCVcc-Cre infection, luciferase reporter, 44 h; Potency, µM (series often up to 41.8 µM), for the others: top-dose activity change, negative = inhibition, most hits filed as inhibitors; actives 3.4% (n = 340,000); AID 651820; active = well fitted inhibition curve with a large enough effect; inconclusive = small, poorly fitted or top-dose-only effect, or another doubt; inactive = no such curve, though single readings can be large or run the other way; note: potency is the fitted concentration of half-maximal effect; % is set by controls: 0 for no effect and ±100 for the full control effect
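Luciferase read-out (15 sec integration) after a 15 min room-temperature substrate step quantifies HCVcc-Cre infection. Cells, 1,000 per well, had compound added 4 h post-plating, then virus at ~0.5 moi, and were cultured 44 h.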
Shiga toxin inh = inhibitors of Shiga toxin in Vero cells; actives 9.2% (n = 290,000); Vero cells, Shiga toxin protein synthesis inhibition reporter; inhibition, % at 38.7 µM; AID 2315; in the data active = inhibition mostly above about 28%, no sharp cut-off; inactive = mostly below about 43%; note: 0% is about no effect
LASV entry inh = inhibitors of Lassa virus binding or cell entry. Potency, µM (highest dose often 37.9 µM), without a hit: top-dose activity change, negative = inhibition, most hits filed as inhibitors. actives 1.2% (n = 300,000). Lassa virus pseudotype entry inhibition, cell reporter; calls by dose curve; tested in HEK293 cells; note: potency is the fitted concentration of half-maximal effect; % is set by controls: 0 for no effect and ±100 for the full control effect; nearly all actives have a fitted effect of over 50% in size
FMDV antiviral = foot and mouth disease virus antiviral activity. actives 1.2% (n = 410,000). AID 1159524. Potency, µM (series often up to 57.9 µM), inactives show top-dose activity change, negative = inhibition, most hits filed as inhibitors. FMDV antiviral cell-based qHTS; calls by dose curve; tested in HEK293T cells; note: read-out not given here; potency is the fitted concentration of half-maximal effect; % is set by controls: 0 for no effect and ±100 for the full control effect; nearly all actives have a fitted effect of over 45% in size
* = called active by the depositor; ? = inconclusive; . = no result given; [ ] = another dose, or the depositor's remark.

SMILES | MARV entry inh | Cycloheximide cs | HCV inhibitor | Shiga toxin inh | LASV entry inh | FMDV antiviral
O=C(NN=Cc1cccc([N+](=O)[O-])c1)c1cc(-c2cccnc2)nc2ccccc12 | . | . | ? | . | . | 28µM*
CNc1oc(-c2ccc(F)cc2)nc1S(=O)(=O)c1ccccc1 | 4%[46.1 µM] | -1 | 8% | -9 | 7% | -1%
CCC(=O)Nc1nnc(-c2ccco2)o1 | . | -5 | 9% | -9 | . | -7%
COc1ccc(-c2nn(-c3ccccc3)cc2/C=N/NC(=O)c2ccc(Br)o2)cc1 | ? | 3 | ? | -3 | ? | ?
COCCCn1nnnc1SCC(=O)N1CCN(C(=O)c2ccco2)CC1 | . | 1 | -2% | -6 | . | -14%
Cc1onc(-c2ccccc2Cl)c1C(=O)O/N=C(\N)c1cccc([N+](=O)[O-])c1 | . | . | . | . | . | -20%
CCOC(=O)c1cc(-c2nnc(SCC(=O)Nc3ccc(F)cc3)o2)c(C)nc1C | 4% | -2 | 4% | -5 | ? | -3%
CC1c2ccccc2CN1CC1=NCCN1 (stereo unspecified) | . | . | . | . | . | 1%
Cc1ccc2sc(NNC(=O)c3cc(=O)c4ccccc4o3)nc2c1C | . | 16* | 6% | 44* | . | 22%
Cc1ccc(S(=O)(=O)N2CCC(=O)N(C(COCc3cccc(C)c3)Cc3ccccc3)CC2)cc1 (stereo unspecified) | ? | -1 | ? | 33 | 15µM* | -22%
O=C(Nc1ccccc1)C1=C[C@@H](c2ccc(Br)cc2)C[C@@H](OCc2ccc(CO)cc2)O1 | . | 46* | ? | 86* | . | -15%
CCOC(=O)c1cc(C)n(Cc2ccccc2)c1C | 4% | 25 | -12% | 37 | 0% | 17%
CCOC(=O)CSc1nc2cc3c(cc2c(=O)n1CCCCCC(=O)NCc1ccc2c(c1)OCO2)OCO3 | . | . | . | . | 2%[46.1 µM] | -26%
COc1cc(C)ccc1OCCCOc1ccccc1Br | -12% | 64* | 1% | 110* | ? | 26%
c1csc(C2Nc3ccccc3-c3nc4ccccc4n32)c1 (stereo unspecified) | ? | 52* | -16% | 124* | -18% | 10%
O=C(CSc1nc2ncc(Cl)cc2[nH]1)NC1CCS(=O)(=O)C1 (stereo unspecified) | -5%[46.1 µM] | 4 | 3% | 2 | 7% | 2%
CCCn1c2ccccc2c2cnn(CC(=O)NCc3ccc(OC)cc3)c(=O)c21 | . | . | . | . | -1%[46.1 µM] | -7%
COc1cccc(NC(=O)CSc2nc3n[nH]c(C)c3c(=N)n2-c2cccc(OC)c2)c1 | ? | 2 | 10µM* | -10 | -28% | -19%
CN(C(=S)NC(=O)c1ccc(Cl)cc1)C1CCCCC1 | 14%[46.1 µM] | 50* | 0% | 72* | -1%[46.1 µM] | 7%
O=C(/C=C/c1ccco1)N/C(=C\c1ccccc1)C(=O)NCCc1nc2ccccc2[nH]1 | -19% | 9 | 17% | 37* | -9% | 7%
Brc1ccc(Oc2nnnn2-c2ccccc2)cc1 | -2% | 8 | 12% | 27 | . | 20%
O=C(O)c1ccc(Oc2ccc(C(F)(F)F)cn2)cc1 | ? | 15* | 11% | 16 | 14% | 17%
Cc1ccc(CN2CCC(Oc3cccc(C(=O)N(C)CCN(C)C)c3)CC2)cc1C | ? | -2 | ? | . | 20%[46.1 µM] | 0%
CCOP(=O)(OCC)/C(C#N)=C/c1c[nH]c2ccccc12 | . | -2 | ? | 7 | . | -17%
CCn1c(C(=O)NCc2ccccc2Cl)cc2sc(Cl)cc21 | ? | . | . | . | . | 34%
SMILES | MARV entry inh | Cycloheximide cs | HCV inhibitor | Shiga toxin inh | LASV entry inh | FMDV antiviral
O=C(CSc1ncnc2c1nnn2-c1ccc(F)cc1)NCC1CCCO1 (stereo unspecified) | -29% | -4 | -3% | -6 | -18% | 16µM*
CCC(=O)Nc1ccc2c(c1)nc1n2CCSC1 | ? | 14 | 9% | -2 | 7% | 46%
COc1ccc(C(=O)N2CCCc3ccccc32)cc1Br | 5% | 1 | 5% | -7 | -18% | -22%
COc1ccc(NC(=O)c2cc([N+](=O)[O-])ccc2NC(=O)CNCc2ccccn2)c(OC)c1 | 7%[46.1 µM] | 8 | ? | 20 | ? | -13%
Cc1ccc(NC(=O)CSc2ccccc2)cc1S(=O)(=O)N1CCCCC1 | ? | . | 13µM* | . | ? | ?
O=C(CC(c1ccco1)S(=O)(=O)c1ccccc1)c1ccccc1 (stereo unspecified) | 0%[46.1 µM] | 42* | 21% | 110* | ? | 72%
CC(C)N(Cc1nccn1C)C(=O)C1CCC(=O)N(CCc2ccccc2)C1 (stereo unspecified) | . | . | . | . | . | -7%
CCC(C)Oc1ccccc1C1CC(=O)NC2=C1C(=O)CCC2 (stereo unspecified) | ? | -2 | -29% | -26 | ? | -12%
COc1cc(-c2nc3ccc(N4CCN(C)CC4)cc3[nH]2)cc(OC)c1OC | ? | 26 | 7.9µM* | 48 | ? | -1%
c1csc(-c2ccc(N3CCOCC3)nn2)c1 | . | 25* | 8% | 27 | . | -12%
COc1ccc(NC(C)C(=O)N/N=C/c2c(O)ccc3ccccc23)cc1 (stereo unspecified) | ? | 0 | 3% | -5 | ? | -4%
Cc1nn(-c2ccccc2)c(C)c1C(=O)OCC(N)=O | . | -1 | 8% | -11 | . | 10%
CCCOc1ccc(C(=O)NCC(c2cccs2)N(C)C)cc1 (stereo unspecified) | ? | 20* | -16% | 57 | -2% | 24%
FC(F)(F)c1cnc(-c2cnc(-c3cccnc3)nc2)c(Cl)c1 | -9%[46.1 µM] | 48* | 6% | 116* | 19% | 47%
Cc1ccccc1N1CCN(C(=O)c2ccc(Oc3ccc(C(F)(F)F)cn3)cc2)CC1 | -17% | -3 | ? | -3 | 14% | ?
O=C(NNC(=O)c1cc2ccccc2o1)c1ccc(Cl)cc1 | ? | 0 | 12% | -5 | 5% | 9%
Cc1cccc2cc(CN(Cc3ccco3)C(=O)Nc3cccc(C#N)c3)c(Cl)nc12 | ? | -2 | ? | 5 | ? | .
COc1cccc(NC(=O)N2CCCC2)c1 | . | 27 | 4% | 54* | . | 33%
CC(Cc1cccs1)NC(=O)c1cccs1 (stereo unspecified) | ? | 33* | 4% | 74* | -5%[46.1 µM] | 35%
c1ccc(-c2nc(NCC3CCCO3)c3ccccc3n2)nc1 (stereo unspecified) | ? | -2 | ? | -18 | ? | -29%
CC(=O)Nc1nc(SCc2ccc(Cl)cc2Cl)n[nH]1 | -9% | 8 | 3% | -15 | -1% | -9%
